Our source for the outcome and AC50 values is PubChem BioAssay (EPA / NIEHS).

The AC50 is the concentration at which the activity in the assay is half-maximal.

Each structure is given as a SMILES string. Records with an inconclusive call do not appear. Calls of active or inactive are those of the source. How the source made its calls, unless noted: active means hit-call score of the fitted dose curve at least 0.9, where 1 is the maximum; inactive means score below 0.9.

Assay [1] concerns the target Myc proto-oncogene protein (Homo sapiens) (UniProt P01106). Description: ATG_Myc_CIS: Attagene CIS-FACTORIAL HepG2 Assay for human Myelocytomatosis (Myc) Proto-Oncogene Transcription Factor (AID 2282990). The conditions noted are these: HepG2, Attagene cis-reporter transcription factor activity; actives raise or lower the signal. Summed up:
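Multiplexed cis-reporter transcription in HepG2 cells after 24 h chemical treatment. Reporter mRNA measured by RT-PCR and capillary electrophoresis fluorescence; activity fitted bidirectionally against DMSO control.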

Assay [2] can be described thus: ATG_NRF2_ARE_CIS: Attagene CIS-FACTORIAL HepG2 Assay for human Nuclear Factor Erythroid 2 Related Factor 2 (NFR2) response to Antioxidant Response Elements (ARE) (AID 2282992). Particulars: HepG2 Attagene ARE/NRF2 reporter, transcription factor activity; actives raise or lower the signal. The gist of the method: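 Endogenous transcription factor activity in human liver HepG2 cells is tracked via a cis-element-driven reporter within a multiplexed set. mRNA induction is read by RT-PCR and capillary electrophoresis after 24 h, with DMSO as baseline.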

Assay [3] is described as follows: ATG_Oct_MLP_CIS: Attagene CIS-FACTORIAL HepG2 Assay for human Octamer-Binding Transcription Factor (Oct) (AID 2282993). The conditions noted are these: HepG2 Attagene cis-factorial Oct reporter, mRNA; actives raise or lower the signal. The gist of the method: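 Read-out: reporter mRNA via RT-PCR plus capillary electrophoresis of 6-FAM-labelled fragments. Transiently transfected HepG2, 24 h exposure, endogenous TF activity on cis elements. Gain or loss of signal fitted relative to DMSO.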

The target in assay [4] is Cellular tumor antigen p53 (Homo sapiens) (UniProt P04637). The assay can be described thus: ATG_p53_CIS: Attagene CIS-FACTORIAL HepG2 Assay for human p53 Transcription Factor (AID 2282994). The conditions noted are these: HepG2 p53 cis-element reporter, Attagene mRNA; actives raise or lower the signal. The gist of the method:
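Steps: transfect HepG2 with multiplexed cis reporter constructs; dose chemicals 24 h; extract RNA, reverse-transcribe, PCR-amplify reporter sequences; FAM-label, HpaI-digest, resolve fragments by CE. Activity fitted both directions relative to DMSO.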

Assay [5] in a line: BSK_3C_TissueFactor: BioMAP Diversity Plus: 3C Assay for Tissue Factor Biomarker Activity (AID 2282997). The conditions noted are these: BioMAP 3C HUVEC, tissue factor biomarker readout; actives raise or lower the signal. The gist of the method:
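Tissue factor on primary human umbilical vein endothelium was read by ELISA 24 h after dosing, gain or loss relative to DMSO. Cytotoxicity ran alongside via SRB (0.1%, TCA-fixed, 560 nm).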

Assay [6] in a line: BSK_3C_uPAR: BioMAP Diversity Plus: 3C Assay for Urokinase-type plasminogen activator receptor (uPAR) Biomarker Activity (AID 2282998). Particulars: BioMAP 3C HUVEC, uPAR biomarker ELISA; actives raise or lower the signal. The gist of the method:
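HUVEC primary cells; 24 h post-dose; uPAR by ELISA; gain or loss of signal fitted bidirectionally vs DMSO baseline.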

Assay [7] is described as follows: BSK_3C_VCAM1: BioMAP Diversity Plus: 3C Assay for Vascular cell adhesion molecule 1 (VCAM1) Biomarker Activity (AID 2282999). Particulars: BioMAP 3C HUVEC, VCAM1 ELISA, cytokine-stimulated; actives raise or lower the signal. Summed up: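 Vascular primary endothelium (human umbilical vein) was exposed to chemicals and assayed 24 h later. VCAM-1 levels came from ELISA, with DMSO serving as baseline for bidirectional fitting.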
For orientation: ELISA stands for enzyme-linked immunosorbent assay.

Assay [8] in a line: BSK_4H_Eotaxin3: BioMAP Diversity Plus: 4H Assay for Eotaxin 3 Biomarker Activity (AID 2283000).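 Further: CCL26 protein level quantified by ELISA in parallel with SRB cytotoxicity check.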 Particulars: primary human endothelial cells (HUVEC); actives raise or lower the signal. The gist of the method: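 Human umbilical vein endothelial cells (BSK_4H system) dosed with test chemical; Eotaxin-3 (CCL26) measured by ELISA 24 h after dosing. Bidirectional curve fitting relative to DMSO negative control as baseline.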

Assay [9] has as its target human Peroxisome Proliferator-activated Receptor alpha (PPARa), PPARA (gene 5465) (UniProt Q07869). The assay can be described thus: ATG_PPARa_TRANS: Attagene TRANS-FACTORIAL HepG2 Assay for human Peroxisome Proliferator-activated Receptor alpha (PPARa) (AID 2283001; active means hit-call score of the fitted dose curve at least 0.9, where 1 is the maximum;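 on AC50: potency for gain of reporter signal over DMSO so agonist or activator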). Summed up:
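Exposure: 24 h, transiently transfected HepG2 cells. Endpoint: GAL4-UAS reporter mRNA, RT-PCR with capillary electrophoresis fluorescence. Baseline: DMSO; increases fitted.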

Read-out in assay [10]: Intercellular Adhesion Molecule 1 (ICAM1), ICAM1 (gene 3383)
The assay can be described thus: BSK_3C_ICAM1: BioMAP Diversity Plus: 3C Assay for Intercellular Adhesion Molecule 1 (ICAM1) Biomarker Activity (AID 2283003). Particulars: primary human endothelial cells (HUVEC); actives raise or lower the signal. Summed up: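 ELISA read-out of ICAM-1; HUVEC (primary human), 3C system, 24 h post-dosing; bidirectional fit vs DMSO baseline.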

A short description of assay [11]: BSK_3C_Proliferation: Cell Proliferation Assessment in the BioMAP Diversity Plus: 3C Assay (AID 2283006). The conditions noted are these: primary human endothelial cells (HUVEC). Summed up:
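HUVEC, sub-confluent; 48 h chemical exposure; 10% TCA fix, 0.1% SRB stain, A560 total protein. Gain or loss of signal fitted both directions vs DMSO control.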

The target of assay [12] is Peroxisome proliferator-activated receptor gamma (Homo sapiens) (UniProt P37231). Description: ATG_PPARg_TRANS: Attagene TRANS-FACTORIAL HepG2 Assay for human Peroxisome Proliferator-activated Receptor-gamma (PPARg) (AID 2283007; active means hit-call score of the fitted dose curve at least 0.9, where 1 is the maximum). Summed up: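 Human hepatoma HepG2, transient MRTU transfection, 24 h treatment. mRNA reporter signal by RT-PCR plus capillary electrophoresis, fluorescence detection; fitted for increase over DMSO negative control.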
Sequence of Peroxisome proliferator-activated receptor gamma (Homo sapiens) (P37231 whole entry, looked up): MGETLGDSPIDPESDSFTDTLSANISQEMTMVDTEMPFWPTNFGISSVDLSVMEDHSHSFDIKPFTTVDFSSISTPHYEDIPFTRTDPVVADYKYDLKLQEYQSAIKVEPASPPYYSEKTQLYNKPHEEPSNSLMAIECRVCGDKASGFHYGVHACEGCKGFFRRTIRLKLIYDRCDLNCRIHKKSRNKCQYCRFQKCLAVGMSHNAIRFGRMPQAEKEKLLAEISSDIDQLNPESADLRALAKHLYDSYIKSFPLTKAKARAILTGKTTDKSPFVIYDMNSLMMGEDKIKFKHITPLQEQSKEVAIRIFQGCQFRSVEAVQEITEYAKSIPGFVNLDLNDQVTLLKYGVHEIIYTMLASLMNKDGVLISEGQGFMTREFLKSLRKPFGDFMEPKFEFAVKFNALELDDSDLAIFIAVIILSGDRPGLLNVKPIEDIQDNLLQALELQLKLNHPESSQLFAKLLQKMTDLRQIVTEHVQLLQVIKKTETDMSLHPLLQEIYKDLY

The target in assay [13] is Nuclear receptor subfamily 1 group I member 2 (Homo sapiens) (UniProt O75469). Description: ATG_PXR_TRANS: Attagene TRANS-FACTORIAL HepG2 Assay for human Pregnane X Receptor (PXR) (AID 2283008; active means hit-call score of the fitted dose curve at least 0.9, where 1 is the maximum). The gist of the method: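 HepG2 transfected (FuGene 6) with GAL4-UAS reporter units + PXR-Gal4 chimera; dosed 24 h. Total RNA → oligo(dT) RT → PCR → 6-FAM primer extension → HpaI cut → CE. Gain-of-signal vs DMSO.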
Sequence of Nuclear receptor subfamily 1 group I member 2 (Homo sapiens) (O75469 whole entry, looked up, the tested form may be a part): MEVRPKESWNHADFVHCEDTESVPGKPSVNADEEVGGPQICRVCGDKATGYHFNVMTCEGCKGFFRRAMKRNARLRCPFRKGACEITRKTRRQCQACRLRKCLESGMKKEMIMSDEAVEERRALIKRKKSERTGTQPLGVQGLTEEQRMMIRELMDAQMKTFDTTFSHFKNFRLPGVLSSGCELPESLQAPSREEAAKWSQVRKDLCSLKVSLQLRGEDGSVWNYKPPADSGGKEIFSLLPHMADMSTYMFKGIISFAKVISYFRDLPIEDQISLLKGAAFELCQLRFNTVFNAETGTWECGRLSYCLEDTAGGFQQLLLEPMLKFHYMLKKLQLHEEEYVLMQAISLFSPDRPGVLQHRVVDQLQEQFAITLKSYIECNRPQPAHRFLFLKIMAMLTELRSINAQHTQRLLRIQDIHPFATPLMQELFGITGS

Assay [14] addresses human RAR-related Orphan Receptor beta (RORb), RORB (gene 6096) (UniProt Q92753). Description: ATG_RORb_TRANS: Attagene TRANS-FACTORIAL HepG2 Assay for human RAR-related Orphan Receptor beta (RORb) (AID 2283010; active means hit-call score of the fitted dose curve at least 0.9, where 1 is the maximum). The gist of the method:
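HepG2, transient MRTU transfection (GAL4-UAS reporters, exogenous NR-Gal4 chimeras); 24 h compound exposure; total RNA → RT-PCR → 6-FAM primer extension → HpaI digest → CE fluorescence. Positive direction vs DMSO baseline.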

Assay [15] concerns the target human Peroxisome Proliferator-activated Receptor delta (PPARd), PPARD (gene 5467) (UniProt Q03181). The assay can be described thus: ATG_PPARd_TRANS: Attagene TRANS-FACTORIAL HepG2 Assay for human Peroxisome Proliferator-activated Receptor delta (PPARd) (AID 2283002; active means hit-call score of the fitted dose curve at least 0.9, where 1 is the maximum). The gist of the method: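 Multiplexed trans-activation format: HepG2 liver cells expressing exogenous NR-Gal4 chimeras and GAL4-UAS reporters were exposed for 24 h. Reporter mRNA was detected by RT-PCR with capillary electrophoresis fluorescence; activity fitted as gain of signal relative to DMSO.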

Assay [16] can be described thus: ATG_NF_kB_CIS: Attagene CIS-FACTORIAL HepG2 Assay for human Nuclear Factor Kappa B (NF-kB) (AID 2282991). The conditions noted are these: HepG2 Attagene cis-factorial NF-kB reporter mRNA; actives raise or lower the signal. The gist of the method:
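Multiplexed cis-reporter assay in transiently transfected HepG2. 24 h treatment; RNA isolated, RT-PCR, labelled fragments resolved by CE. DMSO baseline.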

The target in assay [17] is human Retinoic Acid Receptor beta (RARb), RARB (gene 5915) (UniProt P10826). The assay can be described thus: ATG_RARb_TRANS: Attagene TRANS-FACTORIAL HepG2 Assay for human Retinoic Acid Receptor beta (AID 2283004; active means hit-call score of the fitted dose curve at least 0.9, where 1 is the maximum). The gist of the method:
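Induction of reporter mRNA from a chimeric RARb-Gal4 construct was measured by RT-PCR, FAM labelling, HpaI digestion and capillary electrophoresis. Measurements followed 24 h compound treatment of transiently transfected human HepG2 liver cells, with DMSO as baseline.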

Assay [18] has as its target Retinoic acid receptor alpha (Homo sapiens) (UniProt P10276). The assay can be described thus: ATG_RARa_TRANS: Attagene TRANS-FACTORIAL HepG2 Assay for human Retinoic Acid Receptor alpha (RARa) (AID 2283005; active means hit-call score of the fitted dose curve at least 0.9, where 1 is the maximum). Summed up: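 HepG2 cells transiently transfected with multiple reporter units expressing chimeric RARα-GAL4 fusion, with GAL4-UAS-driven reporters. After 24 h compound exposure, reporter mRNA induction quantified by RT-PCR and capillary electrophoresis with fluorescent labeling; gain-of-signal fitted relative to DMSO control.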

Sequence of human Peroxisome Proliferator-activated Receptor alpha (PPARa), PPARA (gene 5465) (Q07869 whole entry, looked up, the tested form may be a part): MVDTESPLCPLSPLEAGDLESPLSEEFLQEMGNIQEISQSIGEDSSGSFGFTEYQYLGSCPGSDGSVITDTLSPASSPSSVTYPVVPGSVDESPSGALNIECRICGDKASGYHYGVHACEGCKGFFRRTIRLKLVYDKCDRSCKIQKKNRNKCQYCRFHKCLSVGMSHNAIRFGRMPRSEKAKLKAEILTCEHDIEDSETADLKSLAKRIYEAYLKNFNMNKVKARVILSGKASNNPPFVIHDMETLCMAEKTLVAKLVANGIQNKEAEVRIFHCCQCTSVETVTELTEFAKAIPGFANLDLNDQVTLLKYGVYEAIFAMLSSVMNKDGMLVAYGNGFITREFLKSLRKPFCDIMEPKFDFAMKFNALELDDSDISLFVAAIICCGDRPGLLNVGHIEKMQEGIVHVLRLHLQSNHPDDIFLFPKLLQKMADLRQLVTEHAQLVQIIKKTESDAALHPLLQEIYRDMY
Sequence of human RAR-related Orphan Receptor beta (RORb), RORB (gene 6096) (Q92753 whole entry, looked up, the tested form may be a part): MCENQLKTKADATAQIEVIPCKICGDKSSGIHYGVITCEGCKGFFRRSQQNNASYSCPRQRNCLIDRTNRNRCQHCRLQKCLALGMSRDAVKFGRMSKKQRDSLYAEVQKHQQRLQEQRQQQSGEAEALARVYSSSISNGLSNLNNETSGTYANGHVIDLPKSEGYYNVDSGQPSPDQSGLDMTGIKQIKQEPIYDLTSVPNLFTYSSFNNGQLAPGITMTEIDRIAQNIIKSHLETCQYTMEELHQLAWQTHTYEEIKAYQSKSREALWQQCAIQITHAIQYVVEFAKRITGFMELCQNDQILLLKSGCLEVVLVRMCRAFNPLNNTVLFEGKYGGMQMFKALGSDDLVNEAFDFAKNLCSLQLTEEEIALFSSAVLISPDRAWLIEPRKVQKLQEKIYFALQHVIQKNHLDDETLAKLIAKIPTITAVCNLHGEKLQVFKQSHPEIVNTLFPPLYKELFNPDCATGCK
Sequence of human Peroxisome Proliferator-activated Receptor delta (PPARd), PPARD (gene 5467) (Q03181 whole entry, looked up, the tested form may be a part): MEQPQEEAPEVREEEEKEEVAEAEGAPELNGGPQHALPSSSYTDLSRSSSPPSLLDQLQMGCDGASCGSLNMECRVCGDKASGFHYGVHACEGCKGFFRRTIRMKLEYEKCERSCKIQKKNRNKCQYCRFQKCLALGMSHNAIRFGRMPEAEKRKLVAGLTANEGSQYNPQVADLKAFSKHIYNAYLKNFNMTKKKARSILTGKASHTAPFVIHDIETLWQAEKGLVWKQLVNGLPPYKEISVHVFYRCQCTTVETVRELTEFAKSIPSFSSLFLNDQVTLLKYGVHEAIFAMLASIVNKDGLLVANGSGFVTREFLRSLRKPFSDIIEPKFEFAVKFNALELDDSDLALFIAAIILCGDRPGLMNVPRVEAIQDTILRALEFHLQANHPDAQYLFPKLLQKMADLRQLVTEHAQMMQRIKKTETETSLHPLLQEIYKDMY
Sequence of Cellular tumor antigen p53 (Homo sapiens) (P04637 whole entry, looked up, the tested form may be a part): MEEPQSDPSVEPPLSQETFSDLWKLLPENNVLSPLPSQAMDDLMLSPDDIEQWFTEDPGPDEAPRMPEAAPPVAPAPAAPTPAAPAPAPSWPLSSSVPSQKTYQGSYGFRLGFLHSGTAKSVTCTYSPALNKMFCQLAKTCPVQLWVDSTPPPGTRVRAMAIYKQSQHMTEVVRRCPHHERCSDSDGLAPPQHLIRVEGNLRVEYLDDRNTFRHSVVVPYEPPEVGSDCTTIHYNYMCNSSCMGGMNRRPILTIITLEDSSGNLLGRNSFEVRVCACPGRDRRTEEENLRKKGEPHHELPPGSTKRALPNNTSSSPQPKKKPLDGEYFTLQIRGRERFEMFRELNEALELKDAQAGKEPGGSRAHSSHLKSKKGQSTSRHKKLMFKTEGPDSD
Sequence of Myc proto-oncogene protein (Homo sapiens) (P01106 whole entry, looked up): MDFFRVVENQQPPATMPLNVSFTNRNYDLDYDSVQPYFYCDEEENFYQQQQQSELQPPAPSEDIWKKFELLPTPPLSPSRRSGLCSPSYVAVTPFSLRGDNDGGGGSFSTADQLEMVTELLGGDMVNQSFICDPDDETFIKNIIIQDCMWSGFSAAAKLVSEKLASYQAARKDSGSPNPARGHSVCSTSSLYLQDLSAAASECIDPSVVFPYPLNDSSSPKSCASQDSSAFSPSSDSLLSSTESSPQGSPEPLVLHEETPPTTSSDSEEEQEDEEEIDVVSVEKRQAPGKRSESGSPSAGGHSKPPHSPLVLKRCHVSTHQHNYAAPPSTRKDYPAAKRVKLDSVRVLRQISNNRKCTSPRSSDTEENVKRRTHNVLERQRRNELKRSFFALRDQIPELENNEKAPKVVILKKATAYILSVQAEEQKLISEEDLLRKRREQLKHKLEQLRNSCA
Sequence of human Retinoic Acid Receptor beta (RARb), RARB (gene 5915) (P10826 whole entry, looked up, the tested form may be a part): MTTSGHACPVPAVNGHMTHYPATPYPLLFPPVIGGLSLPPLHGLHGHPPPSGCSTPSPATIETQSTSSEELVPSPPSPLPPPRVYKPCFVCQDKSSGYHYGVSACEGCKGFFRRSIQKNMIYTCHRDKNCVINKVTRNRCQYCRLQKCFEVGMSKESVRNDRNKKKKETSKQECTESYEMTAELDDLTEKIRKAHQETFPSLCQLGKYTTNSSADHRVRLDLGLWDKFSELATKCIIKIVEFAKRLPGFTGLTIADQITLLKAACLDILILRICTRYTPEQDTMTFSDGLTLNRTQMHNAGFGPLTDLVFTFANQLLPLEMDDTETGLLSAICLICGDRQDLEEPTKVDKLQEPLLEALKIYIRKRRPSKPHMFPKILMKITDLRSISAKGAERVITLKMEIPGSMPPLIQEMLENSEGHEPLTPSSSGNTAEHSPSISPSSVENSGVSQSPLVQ
Sequence of Retinoic acid receptor alpha (Homo sapiens) (P10276 whole entry, looked up, the tested form may be a part): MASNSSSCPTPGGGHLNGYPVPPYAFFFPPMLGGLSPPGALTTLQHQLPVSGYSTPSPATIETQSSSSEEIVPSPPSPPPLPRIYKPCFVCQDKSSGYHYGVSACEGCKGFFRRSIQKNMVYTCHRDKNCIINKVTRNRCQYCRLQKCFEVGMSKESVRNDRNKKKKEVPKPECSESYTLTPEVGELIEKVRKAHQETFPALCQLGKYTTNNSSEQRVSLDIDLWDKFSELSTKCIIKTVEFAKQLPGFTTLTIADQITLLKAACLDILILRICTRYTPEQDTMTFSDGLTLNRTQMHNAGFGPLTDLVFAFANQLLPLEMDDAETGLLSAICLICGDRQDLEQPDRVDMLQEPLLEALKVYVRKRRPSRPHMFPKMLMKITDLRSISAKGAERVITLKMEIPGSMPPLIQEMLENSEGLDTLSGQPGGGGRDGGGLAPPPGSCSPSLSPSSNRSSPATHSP

For `C=CCc1ccc(O)c(OC)c1`, the call in assay [1], in [3], in assay [4], in assay [5], in assay [6] and in [7] was inactive. In addition, the result in assay [8], in assay [9], in [10], in assay [11] and in assay [14] was inactive. Moreover, the figures for the half-maximal activity concentration (AC50) in assay [2], in assay [12] and in [13] were 27 µM (active), 40.5 µM (active) and 38.5 µM (active), respectively.
With `Cc1ccc(Cl)cc1`, the call in assay [1], in assay [2], in assay [3], in assay [4], in assay [6] and in assay [7] was inactive. Further, the result in assay [8], in assay [15], in assay [10], in assay [11], in assay [12] and in assay [13] was inactive.
With `Cc1ccc(C(C)C)c(O)c1`, the call in [1], in [16], in [3], in assay [4], in [6] and in assay [7] was inactive. Also, the outcome in assay [8], in [9], in [10], in assay [17], in [11] and in assay [12] was inactive. In addition, the call in assay [13] was inactive. Also, in [2], the AC50 is 100 µM (active).
Regarding `COc1cc(C=O)ccc1O`, the call in assay [1], in assay [16], in assay [2], in assay [3], in assay [4] and in assay [6] was inactive. Moreover, the outcome in [7], in [8], in assay [15], in assay [10], in assay [11] and in assay [14] was inactive.
As to `Cc1oc(-c2ccccc2)nc1CCOc1cccc2c1ccn2CCC(=O)O`, the call in [1], in assay [16], in assay [3], in assay [4], in assay [6] and in assay [7] was inactive. Also, the result in assay [8], in assay [10], in assay [17], in assay [18] and in [11] was inactive. Besides, the concentration at half-maximal activity (AC50) in assay [2] was 31.4 µM (active); in [9] it was 3.95 µM (active); in assay [15], 4.28 µM (active); in [12], 0.0142 µM (active); in assay [13], 10.9 µM (active).
Regarding `O=C(N[C@@H](Cc1ccccc1)[C@@H](O)C(=O)N1C[C@@H](O)[C@@H](O)C1)c1cc2cc(Cl)ccc2[nH]1`, the call in [1], in assay [16], in assay [3], in assay [4], in assay [5] and in assay [6] was inactive. Moreover, the outcome in assay [7], in [8], in [15], in assay [10], in assay [11] and in assay [12] was inactive. Besides, the compound was called inactive in [13] and in assay [14]. Besides, the half-maximal activity concentration (AC50) in assay [2] is 91.9 µM (active).
In the case of `Cc1nc(C)nc(N2C[C@@H](C)N(c3ccnc([C@@H](C)O)n3)[C@@H](C)C2)n1`, the result in assay [1], in [16], in [2], in assay [3], in [4] and in [7] was inactive. Also, the outcome in [8], in assay [10] and in assay [11] was inactive. For the same compound, the AC50 in [6] was 12.9 µM (active); in assay [13], 82.4 µM (active).
For the compound `COc1cccc2c1C(=O)c1c(O)c3c(c(O)c1C2=O)C[C@@](O)(C(=O)CO)C[C@@H]3O[C@H]1C[C@H](N)[C@H](O)[C@H](C)O1`, the concentration at half-maximal activity (AC50) in [1] is 2.48 µM (active); in assay [16] it was 0.653 µM (active); in assay [2] it was 1.56 µM (active); in [3], 0.719 µM (active); in assay [4] it was 2.24 µM (active). Besides, the compound was called inactive in [15], in [12] and in [13].
